BoNT-F LC inh: BoNT/F light chain protease inhibitors, primary screen, biochemical, flow cytometry, MLPCN library. inhibition, % at 10 µM. Botulinum neurotoxin type F light chain protease (Clostridium botulinum). Multiplex microsphere protease cleavage assay. 360,000 compounds, 0.22% hits; in the data active = inhibition above about 35%, passing the limit was not always enough; inconclusive = no clear call, values can overlap the other calls
MazEF act: activators of E. coli MazEF toxin-antitoxin RNase, primary screen, biochemical, fluorescence, uHTS. Endoribonuclease toxin MazF (Escherichia coli (strain K12)), P0AE70. FAM/BHQ RNA-DNA oligo cleavage fluorescence, 5 h. activation, % at 20 µM. 350,000 compounds, 0.32% hits. AID 504720, 2011; in the data active = activation above about 50%
Target sequence (P0AE70 whole entry, looked up): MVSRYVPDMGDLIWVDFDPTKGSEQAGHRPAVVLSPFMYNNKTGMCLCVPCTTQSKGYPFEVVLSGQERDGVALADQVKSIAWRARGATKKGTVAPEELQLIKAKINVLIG
Anthrax LF inh2: Bacillus anthracis LF protease inhibitors, primary screen, biochemical, multiplex microsphere, MLPCN library. Lethal factor (Bacillus anthracis), P15917. 360,000 compounds, 0.12% hits. inhibition, % at 10 µM. AID 588501, 2011. multiplex microsphere protease cleavage assay
BoNT-A LC inh2: BoNT/A light chain protease inhibitors, primary screen, biochemical, flow cytometry, MLPCN library. 360,000 compounds, 0.17% hits. AID 588499, 2011. inhibition, % at 10 µM. multiplex microsphere protease substrate cleavage. Botulinum neurotoxin type A light chain protease (Clostridium botulinum A str. ATCC 3502)
Autofluor counter: counter-screen for toxin protease inhibitors: compound fluorescence. compound autofluorescence counterscreen, microsphere flow cytometry; active compounds read high. fluorescence intensity (test concentration not listed). 360,000 compounds, 3.1% hits. AID 624483; in the data active = fluorescence intensity above about 16000; inconclusive = no clear call, values can overlap the other calls
A number is an active result; – = inactive; ? = inconclusive; · = no result given; + = active, no number. Hits are enriched below; roughly 3.6% of the tested compounds scored in any of these assays. Rule as the data show it, unless noted: active = inhibition above about 30%; inconclusive = no clear call, values can overlap the other calls; inactive = below that.

SMILES	BoNT-F LC inh	MazEF act	Anthrax LF inh2	BoNT-A LC inh2	Autofluor counter
N#CC1=C(N)SC(N)=C(C#N)C1C1CC=CCC1 (configuration not stated)	–	–	–	–	–
CC(=O)NC(C)C(c1cccs1)N1CCN(c2ccccc2)CC1 (configuration not stated)	–	–	–	?	16460
CCOC(=O)c1ccc(-c2ccc(/C=C(\C#N)C(=O)NCC3CCCO3)o2)cc1 (configuration not stated)	–	–	–	–	22009
COc1ccc2cc(C(c3nnnn3Cc3ccccc3)N3CCCCCC3)c(=O)[nH]c2c1 (configuration not stated)	–	–	–	–	18165
C=CC[C@@H](CC(=O)N[C@H](CO)Cc1ccccc1)C(=O)NC[C@@H](OC(=O)[C@@H](CC=C)Cc1ccc(F)cc1)c1ccccc1	–	–	–	–	–
COc1cccc(N2CN(CCc3ccccc3)CNC2=S)c1	50	–	?	–	–
CCOC(=O)/C(C#N)=C/c1cc2ccccc2nc1N1CCCCC1	–	–	–	31	–
CC(=O)Nc1ccc(C(=O)Cn2nnc3ccccc3c2=O)cc1	–	–	–	–	18940
O=C(Nc1ccccc1C(=O)N1CCCCC1)c1cc(F)c(F)cc1Cl	–	–	–	–	?
CC(=O)Nc1ccc(S(=O)(=O)N(C#N)c2nc(N(C)C)nc(N(C)C)n2)cc1	?	–	–	–	–
O=C(Nc1ccccc1)NC1(C(=O)NCc2ccco2)CCCCC1	–	–	–	–	17118
CCOC(=O)c1[nH]c2cc(OC)c(OC)cc2c1N	–	–	–	–	?
Cc1ccc(CCNC(=O)CCn2c(=O)c3cccn3c3ccc(F)cc32)cc1	–	–	–	–	–
C=CCN=C(NC#N)SCC(=O)c1cccc(OC)c1	–	–	–	?	22163
CC(=O)NS(=O)(=O)c1ccc(NC(=O)C(C)NS(=O)(=O)/C=C/c2ccccc2)cc1 (configuration not stated)	–	–	–	–	–
CC1(Cc2ccc(F)cc2)C(=O)Nc2ccc(S(=O)(=O)NC3CCCCC3)cc21 (configuration not stated)	–	·	–	–	–
COc1ccc(Oc2c(C)oc3cc(OC(=O)N4CCOCC4)ccc3c2=O)cc1	–	–	–	–	16237
Nc1c(-c2cccs2)cnn1-c1nc(-c2ccc(F)cc2)cs1	–	–	–	–	–
C=CCOc1ccc2nc(NC(=O)OC)[nH]c2c1	–	–	–	–	23127
Cn1c(CCN2CCCCC2)nc2cc(NC(=O)COc3ccc([N+](=O)[O-])cc3)ccc21	–	–	–	–	–
CCC(C(=O)Nc1cnccn1)c1ccccc1 (configuration not stated)	–	–	–	–	24267
Cc1cc(C)cc(NC(=O)C2CCCN(c3nc(C)cc(C)n3)C2)c1 (configuration not stated)	–	–	–	–	22398
CCOc1ccc(OCCCC(=O)Nc2cc(Cl)ccc2-n2cncn2)cc1	–	–	–	–	–
COc1ccc(S(=O)(=O)Nc2ccc3c(c2)[C@H]2C[C@H](CC(=O)NCC4CC4)O[C@@H](CO)[C@H]2O3)cc1	–	–	–	–	–
Cc1cc(Nc2ccc(F)cc2)nc(N)n1	–	–	–	–	23182
SMILES	BoNT-F LC inh	MazEF act	Anthrax LF inh2	BoNT-A LC inh2	Autofluor counter
COc1ccc(CNC(=O)c2ccc(-n3ccnc3)c3ccoc23)cc1OC	–	·	–	–	–
Cc1cc(-c2ccco2)c(C#N)c2nc3ccccc3n12	–	+	–	–	–
O=C(CCNS(=O)(=O)c1ccc(Br)cc1)NCc1ccc2c(c1)OCO2	–	–	–	–	24584
NC(=S)NNC(=O)c1ccccc1	–	–	–	–	24370
Cc1cc2cc(C=O)c(Cl)nc2cc1C	–	–	–	–	17857
CCOC(=O)[C@H]1[C@H]2COc3ccc(Cl)cc3[C@@H]2N2C(=O)CN(Cc3ccc(C)cc3)C(=O)[C@@]12C	–	–	–	–	–
COc1ccc(N2CCN(C(=O)CN=C3NS(=O)(=O)C(c4ccc(C)cc4)=C3C)CC2)cc1	–	–	–	–	17288
O=[N+]([O-])c1ccc(/C=C/c2ccc3cccc(O)c3n2)cc1	–	92	–	–	–
COc1ccc(NC(=O)c2ccccc2C)c(OC)c1	–	–	–	–	16437
O=C(Nc1ccc(F)cc1)c1ccc(-n2ccnc2)nc1	–	–	–	–	22409
Cc1cccc(C(=O)OCC(=O)N2CCCCCC2)c1C	–	–	–	–	–
Cc1ccc(N2CC(C(=O)Nc3cccc(S(=O)(=O)N4CCOCC4)c3)CC2=O)cc1 (configuration not stated)	–	–	–	–	–
O=C(NCC1CCN(Cc2ccccc2F)CC1)C1CCCN(c2ncnc3c2nc2n3CCCCC2)C1 (configuration not stated)	–	–	–	–	–
COCCn1c(SCC(=O)N2CCCCC2)nc2ccccc2c1=O	–	–	–	–	–
Cc1cc(C)nc(N2CCCC(C(=O)Nc3nc4ccc(S(C)(=O)=O)cc4s3)C2)n1 (configuration not stated)	–	–	–	–	22009
CCCn1c(N)c(C(=O)CSc2nnc(-c3cccs3)n2C2CC2)c(=O)[nH]c1=O	–	–	–	–	–
O=C1NC[C@H](CCCCN2C[C@H](Cc3ccc(O)cc3)N(CCc3ccccc3)C(=O)C2=O)N(CCC2CCCCC2)C1=O	–	·	–	–	–
Cc1ccc(/C=N/NC(=O)c2cc(-c3ccncc3)nc3ccccc23)o1	–	–	–	–	–
COC(=O)COc1ccc(S(=O)(=O)Nc2ccc3c(c2)OCCO3)cc1C	?	–	–	–	–
O=C(Nc1ccccc1C(F)(F)F)N1CCN(c2ccc3nncn3n2)CC1	–	–	–	–	20519
O=c1ncn(-c2ccccc2C(F)(F)F)c2ncccc12	–	–	–	–	–
C[C@@H]1CN([C@H](C)CO)C(=O)CCCn2nncc2CO[C@H]1CN(C)S(=O)(=O)c1ccccc1	–	–	–	–	–
CCOC(=O)c1c(/N=C/c2c(O)n(-c3ccccc3F)c(=S)[nH]c2=O)sc2c1CCCC2	–	–	56	57	–
COc1ccc(/C=N/Nc2nc(-c3ccc(C)cc3)c(NC(C)=O)s2)cc1OC	?	–	36	–	–
O=C(Nn1c(C2CC2)nc2ccccc2c1=O)c1ccco1	–	–	–	–	20747
SMILES	BoNT-F LC inh	MazEF act	Anthrax LF inh2	BoNT-A LC inh2	Autofluor counter
Cc1ccc(C)c2[nH]c(=O)c(CN(CC3CCCO3)S(=O)(=O)c3ccc4c(c3)OCCO4)cc12 (configuration not stated)	–	–	–	–	–
O=C1CC(N2CCN(C/C=C/c3ccccc3)CC2)C(=O)N1Cc1ccc(N2CCCC2=O)cc1 (configuration not stated)	–	–	–	–	19939
C=CCN1C(=O)/C(=C2/Sc3ccccc3N2CC)SC1=S	?	161.8	–	–	–
FC(F)Sc1ccc(Nc2ncnc3nc[nH]c23)cc1	–	–	–	?	23588
Cc1ccc(N=c2c([N+](=O)[O-])nn(-c3ccccc3)n2O)c(C)c1	–	–	–	–	17460
Cc1c(C(=O)NCc2ccccc2)oc2c1C(=O)CCC2	–	–	–	–	–

Source: PubChem
